# Results filed as inconclusive are left out. Entries that show only a call come without a potency. Activity calls are given as the source filed them. Calls follow the shape of the dose curve; as a rule, active = well fitted curve in the direction sought with a large enough effect; inconclusive = small, poorly fitted or top-dose-only effect, or another doubt; inactive = no such curve, though single readings can be large; an effect the other way counts as inactive or inconclusive.
# How the values were obtained:
# [1] = test system: Zika virus NS2B-NS3 protease; assay: Primary screen GU AMC qHTS for Zika virus inhibitors (AID 1347154); also: nearly all actives have a fitted effect of over 70% in size
# Summary of the method: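 Fluorogenic AMC-substrate cleavage by noncovalent NS2B-NS3 protease complex (25 nM, pH 8.0 Tris buffer with Tween 20) followed for 15 minutes at room temperature (~20% conversion). Percent inhibition from ex340/em450 signal change, fitted by 4-parameter Hill equation.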
# [2] = qHTS to identify inhibitors of the type 1 interferon - major histocompatibility complex class I in skeletal muscle: primary screen against the NCATS Mechanism Interrogation Plate v5.0 (MIPE) Libary (AID 1347411); also: nearly all actives have a fitted effect of over 65% in size; also: potency is read from the fitted curve at half-maximal effect
# Summary of the method: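 HLA-B HiBit myoblasts, dexamethasone-free medium + 4 ng/ml IFN-b, 24 h compound, 11-pt 1:3 from 46 uM final. Readout: Nano-Glo HiBiT lytic luminescence after 10 min lysis, RT.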
# [3] = test system: Zika virus NS2B-NS3 protease (linked construct); assay: 384 well plate NINDS Rhodamine confirmatory qHTS for Zika virus inhibitors (AID 1347164); also: potency is read from the fitted curve at half-maximal effect; nearly all actives have a fitted effect of over 65% in size
# Summary of the method: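 Cleavage of Ac-LKRR-Rhodamine 110 (10 microM final) by linked protease (final 5, 30 or 60 nM) was followed as fluorescence at 485/538 nm after 25 min, room temperature, dark. Compounds preincubated ~15 min.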
# [4] = Confirmatory screen NINDS Rhodamine qHTS for Zika virus inhibitors (AID 1347161); also: potency is read from the fitted curve at half-maximal effect; nearly all actives have a fitted effect of over 60% in size
# Summary of the method: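 Each compound, titrated, sat 15 min with 25 nM linked protease before 1.5 microM Rhodamine110 substrate went in. Fluorescence gain over the next 15 min, in pH 8.0 Tris with Tween 20, gave Hill-fitted curves.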
# [5] = test system: Zika virus NS2B-NS3 protease (linked construct); assay: Primary screen NINDS Rhodamine qHTS for Zika virus inhibitors (AID 1347160); also: nearly all actives have a fitted effect of over 55% in size; also: potency is read from the fitted curve at half-maximal effect
# Summary of the method: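 Rhodamine110-peptide cleavage (1.5 µM substrate) by 25 nM linked NS2B-NS3 enzyme at pH 8.0 (Tris, Tween 20), after 15 min RT preincubation with compounds; 15-min fluorescence change normalized to controls and Hill-fitted.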
# [6] = test system: Zika virus NS2B-NS3 protease (unlinked complex); assay: Primary screen GU Rhodamine qHTS for Zika virus inhibitors: Unlinked NS2B-NS3 protease assay (AID 1347159); also: nearly all actives have a fitted effect of over 60% in size; also: potency is read from the fitted curve at half-maximal effect
# Summary of the method: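 Percent inhibition came from the 15-min rise in Rhodamine110 fluorescence (1.5 microM substrate, ~15% conversion), normalized to no-inhibitor and no-enzyme wells and Hill-fitted. Unlinked protease, 25 nM, pH 8.0 Tris buffer; compounds up to 114 microM, 15-min preincubation.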
# [7] = target: Protein phosphatase 1D (Homo sapiens) (UniProt O15297); assay: RapidFire Mass Spectrometry qHTS Assay for Modulators of WT P53-Induced Phosphatase 1 (WIP1) (AID 1347424);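 also: amount of dephosphorylated VEPPL-S-QETFS peptide product formed by WIP1; series mostly up to about 63 µM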
# Summary of the method: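 RapidFire mass spectrometry measured dephosphorylated peptide after 5 min room-temperature reaction of 2 uM VEPPL-pS-QETFS with 10 nM WIP1 (50 mM Tris-HCl pH 7.5, 30 mM MgCl2, 0.1 mM EGTA, BSA), following 1 hr compound preincubation; 1 uM isotope-labelled product standard.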
# [8] = qHTS to identify inhibitors of the type 1 interferon - major histocompatibility complex class I in skeletal muscle: primary screen against the NCATS Pharmaceutical Collection (AID 1347407);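 also: luminescence of HiBiT knocked into endogenous HLA-B as interferon-induced MHC class I level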
# Summary of the method: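 A qHTS format is used: 8-point, 1:5 compound series with 46 uM top final concentration, applied alongside 4 ng/ml IFN-beta to HLA-B*08:01-HiBiT knock-in myoblasts. Luminescence is measured after 24 h treatment.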
# Chain of Protein phosphatase 1D (Homo sapiens) (O15297 whole entry, looked up): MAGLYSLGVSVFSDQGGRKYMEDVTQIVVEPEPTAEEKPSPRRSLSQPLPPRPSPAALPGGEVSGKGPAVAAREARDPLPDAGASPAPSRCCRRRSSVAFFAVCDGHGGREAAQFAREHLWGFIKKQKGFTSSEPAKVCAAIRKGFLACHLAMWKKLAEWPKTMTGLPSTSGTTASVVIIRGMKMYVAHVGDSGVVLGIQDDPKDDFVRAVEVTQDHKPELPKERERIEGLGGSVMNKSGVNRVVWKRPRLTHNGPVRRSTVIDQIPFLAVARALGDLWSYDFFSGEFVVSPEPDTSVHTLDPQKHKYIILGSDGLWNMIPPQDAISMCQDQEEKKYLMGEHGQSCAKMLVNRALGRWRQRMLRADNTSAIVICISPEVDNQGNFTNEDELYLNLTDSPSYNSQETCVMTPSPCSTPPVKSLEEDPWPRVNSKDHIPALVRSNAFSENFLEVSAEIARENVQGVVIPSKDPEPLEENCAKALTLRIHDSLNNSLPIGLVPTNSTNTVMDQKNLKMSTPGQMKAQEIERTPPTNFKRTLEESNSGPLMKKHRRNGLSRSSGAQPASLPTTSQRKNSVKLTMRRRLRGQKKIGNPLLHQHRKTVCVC
smiles,measurement,setting,value
C[C@]12CC[C@@H]3c4ccc(O)cc4CC[C@H]3[C@H]1[C@@H](O)[C@@H](O)[C@H]2O,Potency,[1],inactive
same,Potency,[2],inactive
CC[C@H](C=C[C@@H](C)[C@H]1CC[C@H]2[C@@H]3CC=C4C[C@@H](O)CC[C@]4(C)[C@@H]3CC[C@]12C)C(C)C,Potency,[1],inactive
same,Potency,[2],inactive
N#CC(c1ccnc(NCCc2cccnc2)n1)c1nc2ccccc2s1 (stereo not drawn),Potency,[2],14.7 µM (active)
CN(C)CC[C@H](CSc1ccccc1)Nc1ccc(S(=O)(=O)NC(=O)c2ccc(N3CCN(Cc4ccccc4-c4ccc(Cl)cc4)CC3)cc2)cc1[N+](=O)[O-],Potency,[3],0.708 µM (active)
C=C1c2cccc(O)c2C(O)=C2C(=O)[C@@]3(O)C(O)=C(C(N)=O)C(=O)[C@@H](N(C)C)[C@@H]3[C@@H](O)[C@H]12,Potency,[4],15.6 µM (active)
COc1cccc(OC)c1-c1cc(C(=O)NC2(C(=O)O)C3CC4CC(C3)CC2C4)nn1-c1ccnc2cc(Cl)ccc12 (stereo not drawn),Potency,[2],inactive
CNC(=O)c1cc(Oc2ccc(NC(=O)Nc3ccc(Cl)c(C(F)(F)F)c3)c(F)c2)ccn1,Potency,[5],inactive
same,Potency,[2],23.4 µM (active)
Cc1csc(-c2nnc(Nc3ccc(Oc4ncccc4-c4ccnc(N)n4)cc3)c3ccccc23)c1,Potency,[6],inactive
C[C@H](c1ccc(F)cc1CCCC(=O)O)N(c1cc(F)ccc1F)S(=O)(=O)c1ccc(Cl)cc1,Potency,[6],14.1 µM (active)
same,Potency,[5],14.1 µM (active)
same,Potency,[2],inactive
COc1ccc2nc3cc(Cl)ccc3c(Nc3cc(CN4CCCC4)c(O)c(CN4CCCC4)c3)c2n1,Potency,[2],18.6 µM (active)
CN(C)c1ccc(-c2nc3ncc(Cl)c(N4CCN(CC(=O)Nc5nccs5)CC4)c3[nH]2)cc1,Potency,[6],17.8 µM (active)
O=[N+]([O-])c1ccc(Nc2ccccc2-c2ccccc2)c2nonc12,Potency,[2],26.2 µM (active)
Cc1cc(-c2ncc(CC(=O)Nc3ccc(-c4cnccn4)cn3)cc2C)ccn1,Potency,[6],inactive
same,Potency,[5],inactive
same,Potency,[2],inactive
CC(C)(C)c1nc(-c2cccc(NS(=O)(=O)c3c(F)cccc3F)c2F)c(-c2ccnc(N)n2)s1,Potency,[6],14.1 µM (active)
O=C1NC(=O)C(c2cnc3ccccn23)=C1c1cn2c3c(cccc13)CN(C(=O)N1CCOCC1)CC2,Potency,[6],inactive
same,Potency,[5],inactive
CN(C)N=Nc1nc[nH]c1C(N)=O,Potency,[1],inactive
same,Potency,[2],inactive
Cn1cc(-c2ccc3nnc(Sc4ccc5ncccc5c4)n3n2)cn1,Potency,[2],inactive
CO[C@@H]1C(N(C)C(=O)c2ccccc2)C[C@H]2O[C@]1(C)n1c3ccccc3c3c4c(c5c6ccccc6n2c5c31)C(=O)NC4=O (stereo partly drawn),Potency,[2],inactive
Cc1ccc2c(=O)c3cccc(CC(=O)O)c3oc2c1C,Potency,[2],inactive
Cc1ccc(S(=O)(=O)OCC(=O)Nc2ccc(C(=O)O)c(O)c2)cc1,Potency,[2],inactive
Cc1cc(OCCCS(C)(=O)=O)cc(C)c1-c1cccc(COc2ccc3c(c2)OC[C@H]3CC(=O)O)c1,Potency,[2],inactive
CN[C@@H]1CN(c2ccc3c(=O)c(C(=O)O)cn(-c4nccs4)c3n2)C[C@@H]1OC,Potency,[2],5.09 µM (active)
O[C@@H](COc1cccc2ncccc12)CN1CCN(C2c3ccccc3[C@@H]3[C@H](c4ccccc42)C3(F)F)CC1 (stereo partly drawn),Potency,[6],inactive
same,Potency,[5],inactive
same,Potency,[7],inactive
COc1ccc(Cn2ccc3ccc(C(=O)NO)cc32)cc1,Potency,[6],inactive
same,Potency,[5],inactive
same,Potency,[2],inactive
Cc1cc(NC(=O)Nc2ccc(N(C)C)cc2)c2cc(F)cc(F)c2n1,Potency,[1],inactive
same,Potency,[2],inactive
Cn1c(=O)c(Oc2ccc(F)cc2F)cc2cnc(NC3CCOCC3)nc21,Potency,[2],inactive
CNC(=O)c1ccc2c(C(=Nc3cccc(CN(C)C)c3)c3ccccc3)c(O)[nH]c2c1,Potency,[6],inactive
same,Potency,[5],inactive
Cc1cn([C@@H]2C[C@@H](O)[C@H](CO)O2)c(=O)[nH]c1=O,Potency,[1],inactive
same,Potency,[2],inactive
C[C@@H]1CCO[C@H]2Cn3cc(C(=O)NCc4ccc(F)cc4F)c(=O)c(O)c3C(=O)N12,Potency,[6],inactive
CCCCCCCCCCCCCCCC(=O)O[C@H]1[C@@H](O)[C@@H](O)[C@@H]([C@H](NC(=O)[C@@H]2C[C@@H](CCC)CN2C)[C@H](C)Cl)O[C@@H]1SC,Potency,[2],inactive
CN1CCN2c3ncccc3Cc3ccccc3C2C1 (stereo not drawn),Potency,[1],inactive
same,Potency,[2],inactive
CC(C)Oc1cc(Nc2nc(N[C@@H](C)c3ccc(F)cn3)ncc2Cl)[nH]n1,Potency,[2],1.65 µM (active)
CCCCc1ccc(NS(=O)(=O)c2ccc(C)c(C(=O)N3CCN(c4cccc(C)c4C)CC3)c2)cc1,Potency,[2],inactive
COc1ccc(-c2nc3ccc(C4=NNC(=O)CC4C)cc3[nH]2)cc1 (stereo not drawn),Potency,[6],inactive
same,Potency,[5],inactive
same,outcome,[8],inactive
same,Potency,[2],inactive
same,Potency,[7],inactive
CCCCC[C@H](O)C=C[C@H]1[C@H](O)CC(=O)[C@H]1CC=CCCCC(=O)O,Potency,[1],inactive
same,Potency,[7],inactive
CC(=O)NCCC(=O)N[C@@H](CCC(N)=O)C(=O)N[C@@H](CO)C(=O)N[C@@H](CCC(N)=O)C(=O)N[C@@H](CCC(N)=O)C(=O)N[C@H](C(=O)N[C@@H](Cc1ccccc1)C(=O)N[C@]1(C)CCCCCCC=CCCC[C@@](C)(C(=O)N[C@@H](CCC(N)=O)C(=O)N[C@@H](CC(N)=O)C(N)=O)NC(=O)[C@H](CC(C)C)NC(=O)[C@H](CC(C)C)NC(=O)[C@@H](CCCNC(=N)N)NC(=O)[C@H](Cc2c[nH]c3ccccc23)NC(=O)[C@H](CC(C)C)NC(=O)[C@H](CC(N)=O)NC1=O)[C@H](C)O,Potency,[2],inactive
c1ccc(CNc2nc(N3CCOc4ccccc43)nc3c2CCCC3)cc1,Potency,[6],inactive
same,Potency,[5],inactive
same,Potency,[2],inactive
CN1CCN(c2cccc(Nc3nc4c(-c5ccc(S(C)(=O)=O)cc5)cccn4n3)c2)CC1,Potency,[6],inactive
same,Potency,[5],inactive
same,Potency,[2],5.23 µM (active)
COc1ccc(-c2cc3nccn3c(Nc3ncccc3C(N)=O)n2)cc1OC,Potency,[6],inactive
same,Potency,[5],inactive
NC(=O)c1noc([C@H](CCCC2CCCCC2)CC(=O)NO)n1,Potency,[6],inactive
same,Potency,[2],inactive
